According to PubChem BioAssay AID493194 (Broad Institute, 2011):
Results with a measured potency or affinity are listed apart. Records with an inconclusive call do not appear.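 Rule for the calls: active = a valid curve of falling signal whose half-effect concentration is at most ten times the top tested dose; inconclusive = flat curve at 30 to 70% inhibition, or poor fit; inactive = signal rise, flat within 30%, or potency beyond limit.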

Each molecule was assayed against Scavenger receptor class B member 1 (Mus musculus) (UniProt Q61009) (assay: inhibitors of SR-BI mediated HDL lipid uptake, dose response, ldlA[mSR-BI] cells, fluorescence, cherry pick (AID 493194;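 note: CHO cells lacking LDL receptor and overexpressing mouse SR-BI; cellular uptake of fluorescently labeled HDL measured as cell fluorescence; 0% = median of neutral control wells and -100% = median of positive control wells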)). Details: CHO ldlA[mSR-BI] DiI-HDL uptake fluorescence, 3 h; series mostly up to 35 µM; activity change, negative = inhibition: at the top concentration.
Scavenger receptor class B member 1 (Mus musculus), sequence (Q61009 whole entry, looked up): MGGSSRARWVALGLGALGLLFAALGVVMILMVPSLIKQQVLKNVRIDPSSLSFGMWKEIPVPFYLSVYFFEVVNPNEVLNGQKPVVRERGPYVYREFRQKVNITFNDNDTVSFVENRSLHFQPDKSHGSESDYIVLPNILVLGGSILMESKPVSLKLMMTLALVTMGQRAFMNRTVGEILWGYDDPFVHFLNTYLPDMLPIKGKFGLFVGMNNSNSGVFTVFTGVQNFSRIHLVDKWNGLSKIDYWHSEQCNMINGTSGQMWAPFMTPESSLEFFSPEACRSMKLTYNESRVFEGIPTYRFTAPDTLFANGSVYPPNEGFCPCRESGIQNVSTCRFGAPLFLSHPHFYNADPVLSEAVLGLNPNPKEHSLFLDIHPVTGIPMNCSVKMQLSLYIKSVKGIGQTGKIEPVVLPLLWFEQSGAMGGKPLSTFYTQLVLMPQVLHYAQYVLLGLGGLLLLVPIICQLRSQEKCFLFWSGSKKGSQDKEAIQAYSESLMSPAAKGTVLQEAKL

Activity change, negative = inhibition, inactive:
CC(C)[C@H](NC(=O)c1ccco1)C(=O)OCC(=O)c1ccc2c(c1)NC(=O)CO2 19.2%
COCCCNc1nc2c(-c3cccc(C)c3)nnn2c2ccccc12 -9.49%
CCCCNc1c(-c2ccc(-c3ccc(C(C)=O)cc3)c(OC)c2)nc2cnccn12 -6.71%
COc1cc(-c2nnn(Cc3ccccc3C)n2)cc(OC)c1OC -31.9%
CCCCCCC(=O)Nc1nc(C)c(-c2csc(Nc3ccc(Cl)cc3)n2)s1 8.24%
CC(Sc1nc2cc([N+](=O)[O-])ccc2n1-c1ccc(F)cc1)C(=O)NCc1ccc2c(c1)OCO2 (stereo not drawn) -41.1%
CCOc1ccc(OCCSc2nc3ccccc3n2CC(=O)O)cc1 51.5%
COc1ccc(N2CC(C(=O)NCCc3ccc(Cl)cc3)CC2=O)c(OC)c1 (stereo not drawn) -7.36%
CN(C(=O)COn1nnc2ccc(S(=O)(=O)N3CCOCC3)cc21)c1ccccc1 -9.75%
CCCC(=O)Nc1ccc(Cl)c(NC(=O)c2cccc(OC)c2)c1 -4.6%
COc1ccc(-c2[nH]c(-c3ccc(F)cc3)nc2SCC(=O)NC2CCCC2)cc1 -26.3%
CCOC(=O)C1CCN(C(=O)Cn2nc(C)n3nc(-c4ccc(OC)cc4)cc3c2=O)CC1 -11.7%
Cc1cc(C(=O)COC(=O)c2ccc(Cl)c(S(N)(=O)=O)c2)c(C)n1C1CC1 -28.6%
O=C(Nc1ccccc1)NC1CC2CCC(C1)N2Cc1nnnn1Cc1ccc2c(c1)OCO2 (stereo not drawn) -1.78%
CCOC(=O)Nc1nc(-c2ccccc2)c(C(=O)c2ccccc2)s1 -13.9%
O=C(N[C@@H]1C/C=C\C[C@H](CC(=O)N(CCO)Cc2ccccc2)C(=O)NC[C@@H](c2ccccc2)OC1=O)OCC1c2ccccc2-c2ccccc21 17.1%
COCCCN(C(=O)c1ccco1)c1nc(-c2ccc(OC)cc2)cs1 -38.4%
CC[C@]12c3[nH]c4cc(-c5ccco5)ccc4c3CCN1C(=O)[C@@H](CC(=O)NCc1ccc(OC)c(OC)c1)C[C@@H]2C(=O)N1CCN(C(=O)c2ccco2)CC1 -27.9%
CN(C)S(=O)(=O)N1CCN(C(=O)N(c2ccccc2)c2ccccc2)CC1 -4.43%
CCC(C)C1/C=C\CC(NC(=O)OCC2c3ccccc3-c3ccccc32)CC(=O)N1Cc1ccccc1 (stereo not drawn) -17.9%
Cc1ccc(CNC(=O)c2ccc(N3CCC4(CC3)CC(c3cccc(Br)c3)=NO4)c([N+](=O)[O-])c2)cc1 -0.849%
CCOc1ccc(NC(=O)CN2CCN(CC(=O)Nc3ccc(OC)cc3)CC2)cc1 87.5%
Cc1cc(N(C)C(=O)c2ccc3c(c2)S(=O)(=O)c2cc(Cl)ccc2C3=O)c(C(F)(F)F)o1 -22.7%
COC(=O)c1[nH]c2c(c1C)C(=O)CC(c1cccs1)C2 (stereo not drawn) -2.17%
CCOc1ccccc1NC(=O)C(CC(C)C)NC(=O)C1CCC(C)CC1 (stereo not drawn) -35.8%
N#Cc1ccc(C(=O)N2CCC3CC2c2cc(-c4ccc(F)cc4)ccc23)cc1 (stereo not drawn) 4.03%
COC(=O)/C=C/c1ccc2c(c1)S(=O)(=O)N(c1cccc(OC)c1)[C@H]2CC(=O)OC -6.87%
Cc1sc(NC(=O)CN2CCOCC2)nc1-c1ccc2c(c1)CCN2S(=O)(=O)c1ccccc1 -0.043%
COc1ccc(N(CC(=O)NC2CCCC2)C(=O)Cn2nnc(-c3ccc(C)cc3)n2)cc1 0.875%
CCOc1ccc(NC(=O)CN2CCN(CC(=O)Nc3ccc(N(C)C)cc3)CC2)cc1 3.38%
CN(Cc1ccccc1N1CCCC1)C(=O)c1cc2cc(Cl)ccc2o1 -17%
COCCN(Cc1cn(C)nc1-c1ccc(Oc2ccccc2)cc1)C(C)C 4.72%
O=C(CSc1cn(CCNC(=O)c2cccs2)c2ccccc12)NCC1CCCO1 (stereo not drawn) -3.57%
Cc1cccc(NC(=O)c2cc(-c3cc(C)cc(C)c3O)n[nH]2)c1 -31.4%
Fc1ccc(-c2cc(-c3cccs3)cc(-c3ccccc3)n2)cc1 37.5%
COc1cc(OC)cc(C(=O)N[C@H](C(=O)Nc2nc(-c3ccc(F)c(F)c3)cs2)C(C)C)c1 3.52%
Cc1cc2oc(=O)cc(-c3ccccc3)c2c(C)c1-c1ccc(C(F)(F)F)cc1 -5.41%
C=CCN(CC=C)C(=O)COn1nnc2ccc(S(=O)(=O)N3CCOCC3)cc21 -32.2%
